This passage reports outcome results from PubChem BioAssay AID720688 (NMMLSC, 2013).

The target of this experiment is Cell division control protein 42 homolog (Homo sapiens) (UniProt P60953). Nature of the experiment: Cdc42 wildtype GTP-binding inhibitors, late-stage follow-up, mechanism study for Ras-family GTPase inhibitor project, biochemical, protein source comparison, flow cytometry beads, Bodipy-FL-GTP (AID 720688). The note with it: GST-Cdc42 beads; protein source 1, at 100 µM (top of the series). On the technique in general: Flow cytometry measures light scatter and fluorescence of single cells or particles in a stream.

Activity calls are given as the source filed them.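 Rule for the calls: active = half-effect concentration at most 10 µM, response change at least 30% across doses, and a curve fit passing quality checks; inactive = the rest.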

Cell division control protein 42 homolog (Homo sapiens), sequence (P60953 whole entry, looked up): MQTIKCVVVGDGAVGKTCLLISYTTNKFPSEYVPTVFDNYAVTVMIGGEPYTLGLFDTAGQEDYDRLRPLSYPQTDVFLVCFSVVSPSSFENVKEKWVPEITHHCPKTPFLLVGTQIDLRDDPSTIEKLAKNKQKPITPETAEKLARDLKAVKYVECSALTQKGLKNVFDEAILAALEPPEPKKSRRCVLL

As for `CC1(C)Cc2c(sc(NC(=S)NC(=O)c3cccc(N=[N+]=[N-])c3)c2C(=O)O)CO1`, the call was inactive.
With `CC1(C)Cc2c(sc(NC(=S)NC(=O)c3ccc(N=[N+]=[N-])cc3)c2C(=O)O)CO1`, the compound was called inactive.
